Assay outcomes deposited in PubChem by National Center for Advancing Translational Sciences (NCATS).
The entries come from a sample that favours hits as a whole.
IkB sig inh: IkB pathway inhibition in ABC-DLBCL cells; ABC-DLBCL IkBa-CBG/CBR dual luciferase ratio, 4 h; response scale: scaled: untreated 0%, proteasome inhibitor 100%; Potency, µM (doses to about 57.1 µM), for inactives: at the highest dose IkBa stabilization activation; hit rate 0.04% among 110,000; active = well fitted curve in the direction sought with a large enough effect in the signal ratio, not every such curve was filed as active; inconclusive = small, poorly fitted or top-dose-only effect, or a change in a side signal; the % refers to the signal ratio;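 note: potency is the fitted concentration of half-maximal effect; the direction sought is a rising ratio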
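Luminescence ratio of IκBα-fused green versus native red beetle luciferase in OCI-Ly3 cells, 4 h post-doxycycline with compound; red signal alone, scaled from basal (0%) to zero light (-100%), flagged nonspecific or cytotoxic effects.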
HBB splice mod: alters splicing of the hemoglobin beta chain; HBB splicing reporter cell assay, activation; EGFP reporter with mutant IVS2-654 intron; response scale: normalised to 500 nM splice-correcting PNA; Potency, µM (highest dose often 46.1 µM), without a hit: top-dose activation, usual class: activators; hit rate 0.06% among 65,000; AID 925; note: potency is the fitted concentration of half-maximal effect; 0% is about no effect
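HeLa cells stably expressing EGFP interrupted by mutant beta-globin intron 2 (IVS2-654), 500/well in 2% FCS. Treated with compound for 2 days at 37C. Splicing correction scored as total well GFP intensity (488 nm excitation, 500-520 nm emission); 500 nM antisense PNA served as control.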
CRE-bla Fsk: modulators of forskolin-stimulated CRE signaling in CHO cells. CHO CRE-bla reporter (cAMP response element driving beta-lactamase), forskolin EC10, beta-lactamase ratio. Potency, µM (highest dose often 38.2 µM), without a hit: top-dose activity change, negative = inhibition, actives largely listed as activators. hit rate 2.5% among 71,000; active = well fitted activation curve with a large enough effect in the signal ratio, with a control signal flat, not every such curve was filed as active; inconclusive = small, poorly fitted or top-dose-only effect, or effect the other way, or a change in a side signal; the % refers to the signal ratio; note: potency is the fitted concentration of half-maximal effect; % of control where 0% means no effect
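Forskolin analogue NKH 477 at EC10 stimulated CRE-driven beta-lactamase in CHO cells alongside compound dilution series. Beta-lactamase was measured with CCF4, excitation 405 nm, emission ratio 460/530 nm.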
GFP derepression: derepresses silenced GFP locus in mouse C127i cells. mouse C127i GFP locus derepression, cytometry, 30 h. Potency, µM (highest dose often 46.1 µM), for the others: at the top dose GFP derepression (activation). hit rate 0.09% among 68,000; note: % of control where 0% means no effect
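Derepression screen: silenced CMV-GFP reporter in murine C127i cells, 30 h compound incubation at 37 C, washed cells imaged by laser-scanning cytometer to enumerate GFP-expressing objects of 20 to 120 um.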
ERK AVP inh: inhibitors of vasopressin-stimulated ERK signaling pathway; HEK293-V1b, vasopressin-stimulated pERK AlphaScreen; Potency, µM (series often up to 57.5 µM), inactives show at the top dose activity, negative = inhibition, actives largely listed as inhibitors; hit rate 0.99% among 72,000; AID 995; note: potency is the fitted concentration of half-maximal effect; % is set by controls: 0 for no effect and ±100 for the full control effect; nearly all actives have a fitted effect of over 55% in size
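HEK293 cells stably expressing V1b receptor, preincubated 30 min at 37 °C with compound, then stimulated 5 min with 25 nM vasopressin. Phospho-ERK by AlphaScreen SureFire after 5 h RT; normalized to DMSO and vasopressin; AC50 by Hill fit.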
Starred values were filed as active, the others as inactive; u = inconclusive; x = no result shown; [ ] = dose if it differs, or a comment. Unless noted, calls come from the whole dose curve; as a rule, active = well fitted curve in the direction sought with a large enough effect; inconclusive = small, poorly fitted or top-dose-only effect, or another doubt; inactive = no such curve, though single readings can be large; an effect the other way counts as inactive or inconclusive.

SMILES | IkB sig inh | HBB splice mod | CRE-bla Fsk | GFP derepression | ERK AVP inh
Cn1c(=O)c(-c2cc(F)cc(F)c2)nc2cnc(Oc3cccc(Cl)c3)nc21 | 0%[11.4 µM] | -1% | 10µM* | 5%[9.22 µM] | u
CCCC(=O)Nc1cc(C)c2c(=O)oc3ccccc3c2n1 | -3% | 0% | u | x | x
COc1ccc(-c2nnc(SCC(=O)c3ccc(NC(C)=O)cc3)o2)cc1OC | -1% | x | x | x | x
COc1cccc(/C=C/c2onc(C)c2S(=O)(=O)N2CCC(C(=O)N3CCCCC3)CC2)c1 | -2% | x | x | x | x
COCCn1nnnc1C(c1ccccc1)N1CCN(Cc2ccc3c(c2)OCO3)CC1 (configuration not stated) | 0% | -1%[57.5 µM] | -13% | 0% | 40µM*
COc1cccc(Cn2c(=O)c(C)nc3cnc(N4CCN(C)CC4)nc32)c1 | 3%[11.4 µM] | 2% | u | 8%[9.22 µM] | -11%
N#CC(C(=O)NC1CC1)c1nc2ccccc2nc1N1CCCC1 (configuration not stated) | -2% | 0% | 5µM* | -4% | -17%
O=C(Nc1ccc(F)cc1)N(Cc1ccco1)Cc1cc2cc3c(cc2[nH]c1=O)OCO3 | u | x | u | 4% | 20µM*
CC(=O)N1CCN(c2ccc(NCc3ccc4c(c3)OCO4)cc2)CC1 | 1% | 0% | u | -4% | -18%
CCCn1c(C)nc2c(N3CCOCC3)nc(C)nc21 | x | -1% | 10µM* | x | -19%
Cc1nc2ccccc2c2oc(C(=O)N3CCc4ccccc4C3)cc12 | u | -1% | u | -2% | 7.9µM*
CN(C)c1ccc(N=Cc2nc(-c3ccccc3)oc2O)cc1 | 0% | u | -13% | 5% | 13µM*
COc1ccc(-c2oc3ncn4nc(-c5ccccc5Cl)nc4c3c2-c2ccc(OC)cc2)cc1 | 5% | x | x | x | x
Cc1cnc(N)c2c(=O)oc3ccccc3c12 | 0% | 0% | 13µM* | x | x
c1ccc2c(N3CCOCC3)nc(-c3ccoc3)nc2c1 | 0%[11.4 µM] | 1% | 5µM* | -1%[9.22 µM] | -67%
COc1ccc(-c2cc(=O)c3cc(OC)ccc3o2)cc1 | x | x | x | x | 7%
CCSc1nc2c([nH]c3ccccc32)c(=O)n1CC | 0% | x | x | x | x
Cc1cccc(CNc2ncnc3ccc(-c4ccc(C(=O)N(C)C)cc4)cc23)c1 | 4%[11.4 µM] | 1% | u | -5%[9.22 µM] | 20µM*
COc1cccc(Cn2c(=O)c(-c3cccc(C#N)c3)nc3cnc(N4CCOCC4)nc32)c1 | 1%[11.4 µM] | 0% | 0.5µM* | -4%[9.22 µM] | 5%
c1ccc2c(-n3ccnc3)nc(-c3ccoc3)nc2c1 | 1%[11.4 µM] | 1% | 3.2µM* | -1%[9.22 µM] | -20%
COCCn1c(SC(C)C(=O)Nc2ccc3c(c2)OCCO3)nc2ccccc2c1=O (configuration not stated) | 2% | 0% | 13µM* | 3% | -6%
COc1ccc(CN(C(=O)c2ccccc2F)C2CCS(=O)(=O)C2)cc1 (configuration not stated) | 2% | x | x | x | x
Cc1cc(NC(=O)CSc2nc(C(C)C)nc3c2c(=O)n(C)c(=O)n3C)no1 | 2% | 1% | 10µM* | x | x
Cc1cccn2c(=O)c3cc(C(=O)NCCN4CCOCC4)c(=N)n(CCc4ccccc4)c3nc12 | 2% | 1%[9.22 µM] | 13µM* | 7% | -15%
Cc1cccc2cc(CN(CC3CCCO3)S(=O)(=O)c3ccccc3)c3nnnn3c12 (configuration not stated) | -2% | x | 5% | 0% | 13%
SMILES | IkB sig inh | HBB splice mod | CRE-bla Fsk | GFP derepression | ERK AVP inh
Cc1cc2oc(=O)cc(C)c2c2occ(-c3ccc(Cl)cc3)c12 | -1% | x | x | x | x
CC(C)=CCC/C(C)=C/CO/N=C1/C[C@@H](O)[C@@H](O)[C@@H]2[C@@H]3C(=O)N(Cc4ccccc4)C(=O)[C@H]3CC[C@H]12 | x | 0%[9.22 µM] | x | x | 13%[11.5 µM]
Cc1cc(Cc2c(C)c(C)c(Cc3cc(C)cc(C(C)(C)C)c3O)c(C)c2C)c(O)c(C(C)(C)C)c1 | 1%[11.4 µM] | -1%[9.22 µM] | -2%[7.6 µM] | 3%[9.22 µM] | 2%[11.5 µM]
COc1ccc(CNC(=O)C2=CC(c3cccc(OC)c3)=NS(=O)(=O)N2C)cc1 | 0% | x | x | x | x
CCOC(=O)CC(=O)CSc1ccc2nnc(-c3cccc(F)c3)n2n1 | -1% | 8% | u | 0% | 5%
N#CC(C(=O)OC1CCCCC1)c1nc2ccccc2nc1N1CCOCC1 (configuration not stated) | 1% | -1%[57.5 µM] | u | 26% | -3%
